Source: PubChem BioAssay (NCI)
The panel holds about 83,000 compounds, 20% with a hit somewhere; the sample as a whole holds those more often.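 Activity criterion: percent growth below 10, measured after cells in 96-well plates were exposed to a single compound concentration for 48 hours.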 Values without a mark were called inactive. Calls of active or inactive are those of the source.

Experiments:
Assay in all cases: NCI-60 one-dose screen, 48 h (100 = growth as untreated, 0 = no growth, -100 = all killed)
Conditions in all cases: 10 µM unless noted
SK-MEL-2 melanoma = system: SK-MEL-2 melanoma
EKVX NSCLC = system: EKVX NSCLC
SN12C renal = system: SN12C renal
UO-31 renal = system: UO-31 renal
TK-10 renal = system: TK-10 renal
ACHN renal = system: ACHN renal
CAKI-1 renal = system: CAKI-1 renal
A498 renal = system: A498 renal
CCRF-CEM leukemia = system: CCRF-CEM leukemia
MOLT-4 leukemia = system: MOLT-4 leukemia

SMILES: COc1ccc(C(=O)COc2ccc(/C=C3\Oc4ccc5ccccc5c4C3=O)cc2)cc1
- growth (SK-MEL-2 melanoma): 77.9%
- growth (EKVX NSCLC): 90.9%
- growth (SN12C renal): 91.8%
- growth (UO-31 renal): -2.22% (active)
- growth (TK-10 renal): 142%
- growth (ACHN renal): 156%
- growth (CAKI-1 renal): 96%
- growth (A498 renal): 102%
- growth (CCRF-CEM leukemia): -21.9% (active)
- growth (MOLT-4 leukemia): 50.4%

SMILES: CC(=O)Nc1cc2c3c(cccc3c1)-c1ccccc1-2
- growth (SK-MEL-2 melanoma): 83.5%
- growth (EKVX NSCLC): 55.1%
- growth (SN12C renal): 31.6%
- growth (UO-31 renal): 19.2%
- growth (TK-10 renal): 96.3%
- growth (ACHN renal): 91.5%
- growth (CAKI-1 renal): 33.5%
- growth (A498 renal): 58.7%
- growth (CCRF-CEM leukemia): 21.4%
- growth (MOLT-4 leukemia): 45.8%

SMILES: O=C(COc1cccc(/C=C2\Oc3ccc4ccccc4c3C2=O)c1)c1ccc([N+](=O)[O-])cc1
- growth (SK-MEL-2 melanoma): 44.3%
- growth (EKVX NSCLC): 85.4%
- growth (SN12C renal): 98.2%
- growth (UO-31 renal): -41.6% (active)
- growth (TK-10 renal): 99.9%
- growth (ACHN renal): 98.4%
- growth (CAKI-1 renal): 69.3%
- growth (A498 renal): 108%
- growth (CCRF-CEM leukemia): 35.7%
- growth (MOLT-4 leukemia): 32%

SMILES: COc1ccc2cc(C3=CC(=O)CCC3)ccc2c1
- growth (SK-MEL-2 melanoma): 92.7%
- growth (EKVX NSCLC): 99.1%
- growth (SN12C renal): 97.2%
- growth (UO-31 renal): 92.4%
- growth (TK-10 renal): 100%
- growth (ACHN renal): 107%
- growth (CAKI-1 renal): 102%
- growth (A498 renal): -87.9% (active)
- growth (CCRF-CEM leukemia): 90.9%
- growth (MOLT-4 leukemia): 92.9%

SMILES: CCN(CC)CCSc1ncnc2c1cnn2-c1ccc(S(N)(=O)=O)cc1
- growth (SK-MEL-2 melanoma): 96.5%
- growth (EKVX NSCLC): 86.8%
- growth (SN12C renal): 89.5%
- growth (UO-31 renal): 87.7%
- growth (TK-10 renal): 103%
- growth (ACHN renal): 92.2%
- growth (CAKI-1 renal): 7.74% (active)
- growth (A498 renal): 92%
- growth (CCRF-CEM leukemia): 88.4%
- growth (MOLT-4 leukemia): 85.6%

SMILES: O=C1OC2(c3ccccc31)c1ccccc1-c1ccccc12
- growth (SK-MEL-2 melanoma): 65%
- growth (EKVX NSCLC): 87.9%
- growth (SN12C renal): 90.4%
- growth (UO-31 renal): 65.7%
- growth (TK-10 renal): 82.7%
- growth (ACHN renal): 101%
- growth (CAKI-1 renal): 62.3%
- growth (A498 renal): 69.8%
- growth (CCRF-CEM leukemia): 72.4%
- growth (MOLT-4 leukemia): 82.9%

SMILES: C=CCNC(=O)/C(=C/c1cccc([N+](=O)[O-])c1)NC(=O)c1ccccc1
- growth (SK-MEL-2 melanoma): 18.9%
- growth (EKVX NSCLC): 108%
- growth (SN12C renal): 103%
- growth (UO-31 renal): 90%
- growth (TK-10 renal): 101%
- growth (ACHN renal): 94%
- growth (CAKI-1 renal): 90.6%
- growth (A498 renal): 130%
- growth (CCRF-CEM leukemia): 90.6%
- growth (MOLT-4 leukemia): 101%

SMILES: CC[C@@H](C)/C=C(C)/C=C/C(O)=C1\C(=O)N[C@@H](Cc2ccc(OC(=O)[C@@](OC)(c3ccccc3)C(F)(F)F)cc2)C1=O
- growth (SK-MEL-2 melanoma): 80.2%
- growth (EKVX NSCLC): 54.1%
- growth (SN12C renal): 86.5%
- growth (UO-31 renal): 70.9%
- growth (TK-10 renal): 96.8%
- growth (ACHN renal): 103%
- growth (CAKI-1 renal): 30.5%
- growth (A498 renal): 64.7%
- growth (CCRF-CEM leukemia): 29.7%
- growth (MOLT-4 leukemia): 41.6%

SMILES: COC(=O)C1CCN(S(=O)(=O)c2ccc(-c3ccccc3)cc2)CC1
- growth (SK-MEL-2 melanoma): 8.48% (active)
- growth (EKVX NSCLC): 108%
- growth (SN12C renal): 105%
- growth (UO-31 renal): 97.1%
- growth (TK-10 renal): 122%
- growth (ACHN renal): 110%
- growth (CAKI-1 renal): 99.8%
- growth (A498 renal): 125%
- growth (CCRF-CEM leukemia): 138%
- growth (MOLT-4 leukemia): 161%

SMILES: COc1ccc(-c2cnc(SCC(=O)Nc3ccc(-c4nc5ccccc5s4)cc3)n2-c2ccc(OC)cc2)cc1
- growth (SK-MEL-2 melanoma): 102%
- growth (EKVX NSCLC): 108%
- growth (SN12C renal): 104%
- growth (UO-31 renal): 91.7%
- growth (TK-10 renal): 108%
- growth (ACHN renal): 111%
- growth (CAKI-1 renal): 103%
- growth (A498 renal): 108%
- growth (CCRF-CEM leukemia): 94.2%
- growth (MOLT-4 leukemia): 105%

SMILES: O=C(NCCCl)NCCN1c2nc3ccccc3cc2Sc2cc3ccccc3nc21
- growth (SK-MEL-2 melanoma): 40.5%
- growth (EKVX NSCLC): 54.7%
- growth (SN12C renal): 67.3%
- growth (UO-31 renal): -5.97% (active)
- growth (TK-10 renal): 99.2%
- growth (ACHN renal): 64.8%
- growth (CAKI-1 renal): 248%
- growth (A498 renal): 80.3%
- growth (CCRF-CEM leukemia): 20.5%
- growth (MOLT-4 leukemia): -9.47% (active)

SMILES: COP(=O)(OC)C(c1ccccc1)(c1ccccc1)c1ccccc1
- growth (SK-MEL-2 melanoma): 101%
- growth (EKVX NSCLC): 101%
- growth (SN12C renal): 97.7%
- growth (UO-31 renal): 113%
- growth (TK-10 renal): 69%
- growth (ACHN renal): 107%
- growth (CAKI-1 renal): 83%
- growth (A498 renal): 93%
- growth (CCRF-CEM leukemia): 84.3%
- growth (MOLT-4 leukemia): 46.5%
